For orientation: AC50 means the concentration giving half of the maximal activity seen.

48 compounds from PubChem BioAssay AID1851 (National Center for Advancing Translational Sciences (NCATS), 2009) can be followed below.

Molecules are shown by their SMILES. Screen size: about 16,000 compounds; about 5,100 (32%) were called active. Another 25% or so got no clear call; they are omitted. Calls follow the shape of the dose curve; as a rule, active = well fitted curve in the direction sought with a large enough effect; inconclusive = small, poorly fitted or top-dose-only effect, or effect the other way; inactive = no such curve, though single readings can be large or run the other way. This is one part of the list.
% is scaled to controls: 0 for no effect and ±100 for the full control effect.

The target in this experiment is Cytochrome P450 3A4 (Homo sapiens) (UniProt P08684). The experiment in a line: Cytochrome panel assay with activity outcomes. The note with it: recombinant CYP, pro-luciferin dealkylation, luminescence, p450-cyp3a4; series mostly up to 57.1 µM; activity, negative = inhibition: at the top concentration.
Chain of Cytochrome P450 3A4 (Homo sapiens) (P08684 whole entry, looked up): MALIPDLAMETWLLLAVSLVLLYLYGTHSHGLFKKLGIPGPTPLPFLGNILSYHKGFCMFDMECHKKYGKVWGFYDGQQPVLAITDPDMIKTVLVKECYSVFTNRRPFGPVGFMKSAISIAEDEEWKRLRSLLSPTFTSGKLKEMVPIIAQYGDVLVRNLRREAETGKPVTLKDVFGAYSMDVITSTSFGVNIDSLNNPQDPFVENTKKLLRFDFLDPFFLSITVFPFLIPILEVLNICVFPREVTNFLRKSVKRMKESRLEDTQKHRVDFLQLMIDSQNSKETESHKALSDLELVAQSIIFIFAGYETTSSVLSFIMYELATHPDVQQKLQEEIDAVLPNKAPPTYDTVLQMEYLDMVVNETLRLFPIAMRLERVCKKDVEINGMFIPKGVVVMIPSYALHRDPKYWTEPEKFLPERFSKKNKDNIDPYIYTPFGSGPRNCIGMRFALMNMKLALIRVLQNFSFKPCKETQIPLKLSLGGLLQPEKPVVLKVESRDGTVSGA
With `COc1ccc(CN2CN(c3ccc(Cl)cc3)C(=O)N(n3cnnc3)C2)cc1`, the half-maximal activity concentration (AC50) is 14.1 µM (active).
For `CC12CC(NC(=O)N1c1cccc(C(=O)NCc3ccccc3)c1)c1ccccc1O2` (stereo not drawn), the “activity, negative = inhibition” value was -2.24% (inactive).
Turning to `CCC/C=C(\CCC)C(NP(=O)(c1ccccc1)c1ccccc1)c1ccc(-c2ccccc2)cc1` (stereo not drawn), the concentration at half-maximal activity (AC50) is 3.98 µM (active).
As to `Cc1ccc([C@@]2(C)CC/C(=N/N=C3\CC[C@](C)(c4ccc(C)c(C)c4)c4cc(C)c(C)cc43)c3cc(C)c(C)cc32)cc1C`, the activity, negative = inhibition was -0.566% [at 11.4 µM] (inactive).
Take `CCN(CC(=O)Nc1ccc([N+](=O)[O-])cc1OC)c1ccccc1`: the AC50 is 12.6 µM (active).
For the compound `CCc1cc2cc(C)c(C)cc2nc1SCC(=O)NNC(=O)c1ccco1`, the AC50 was 8.91 µM (active).
Take `CCOC(=O)N1CCN(C(=O)c2ccc(NC(C)=O)cc2)CC1`: the activity, negative = inhibition was -1.46% [at 2.29 µM] (inactive).
On the same count and under the same terms, the result for `Cc1ccc(NC(=O)CN2C(=O)N/C(=C/c3ccc(C)o3)C2=O)cc1` reads 7.39% [at 2.29 µM] (inactive).
`O=C(CN1CCN(S(=O)(=O)c2ccc(Cl)cc2)CC1)Nc1ccc2c(c1)OCO2`: the half-maximal activity concentration (AC50) was 1 µM (active).
The same measure, in the same setting: the result for `CN1CCN(c2ncc3nc(-c4cn(C)c5ccccc45)c(=O)n(-c4ccccc4)c3n2)CC1` reads 25.1 µM (active).
With `COC(=O)[C@@H]1C[C@H]1[C@@H](NC(C)=O)c1ccccc1`, the “activity, negative = inhibition” value is -18.2% (inactive).
Regarding `Cc1cc2cc(C)c3nnc(SCC(=O)NCc4ccc5c(c4)OCO5)n3c2cc1C`, the AC50 was 0.562 µM (active).
`CCOc1ccccc1NC(=O)C1=C(C)NC(=O)NC1c1cccc(OC)c1OC` (stereo not drawn): the AC50 is 3.98 µM (active).
Regarding `CCOc1cc2[nH]c(=O)n(CCCC(=O)NCc3ccc(OC)cc3)c(=O)c2cc1OCC`, the concentration at half-maximal activity (AC50) was 2.51 µM (active).
As to `COc1cccc2c1OC[C@@H](CO)[C@H]2N(C)C(=O)Nc1ccc(Cl)cc1Cl`, the AC50 is 14.1 µM (active).
With `O=C(Cn1c(-c2cscn2)nc2ccccc21)Nc1cc(F)ccc1F`, the AC50 was 14.1 µM (active).
On to `COc1cccc([C@@H]2Oc3ccc(OC)cc3C(=O)[C@H]2O)c1`, for which the AC50 was 3.98 µM (active).
Consider `Cc1cccc(NC(=O)C23CCC(C)(C2Br)C3(C)C)c1` (stereo not drawn), for which the AC50 is 12.6 µM (active).
Take `NC[C@H](O)C1CCCCCCC1`: the “activity, negative = inhibition” value is -5.4% (inactive).
Regarding `Cc1cc(C2C(C#N)=C(N)OC3=C2C(=O)CC(C)(C)C3)c(C)s1` (stereo not drawn), the AC50 is 3.55 µM (active).
In the case of `CC1Cc2ccccc2N1C(=O)c1cc2c(=O)n3ccccc3nc2n1C` (stereo not drawn), the “activity, negative = inhibition” value was -16.7% (inactive).
On to `CCn1c(CCCc2nc3c([nH]2)c(=O)n(C)c(=O)n3C)nc2c1c(=O)n(C)c(=O)n2C`, for which the activity, negative = inhibition was -26.8% [at 11.4 µM] (inactive).
With `CCc1ccc(N2CC(C(=O)NC3=NCCS3)CC2=O)cc1` (stereo not drawn), the activity, negative = inhibition is 3.42% [at 2.29 µM] (inactive).
Still for that read-out and setting: the value for `CC(C)(C)c1ccc(O)c(CN(Cc2c(O)ccc3ccccc23)C2CCCCC2)c1` was -11.1% [at 11.4 µM] (inactive).
As for `Oc1ccc2ccccc2c1Cc1c(O)ccc2ccccc12`, the activity, negative = inhibition was -19% [at 11.4 µM] (inactive).
In the case of `O=C(N/N=C1/C[C@@H](O)[C@@H](O)[C@@H]2[C@@H]3C(=O)N(Cc4ccc5c(c4)OCO5)C(=O)[C@H]3CC[C@H]12)OCc1ccccc1`, the AC50 is 3.98 µM (active).
With `OC[C@@H]1O[C@H](n2cnc3c(/C=C(\O)c4ccccc4)ncnc32)[C@H](O)[C@@H]1O`, the activity, negative = inhibition was -15.3% [at 11.4 µM] (inactive).
Turning to `COc1ccc(C(=O)N2CCC3(CCN(C)CC3)CC2)cc1`, the “activity, negative = inhibition” value is -26% (inactive).
Take `CCn1nnnc1SCC(=O)NC1CCCC1`: the “activity, negative = inhibition” value was -18.8% (inactive).
Consider `CN(C)CCCN1c2ccccc2C(C)(C)c2ccccc21`, for which the activity, negative = inhibition was -18.6% [at 11.4 µM] (inactive).
Take `Cn1c(CNS(=O)(=O)c2ccc(F)cc2)n[nH]c1=S`: the “activity, negative = inhibition” value was -10.2% (inactive).
As for `COc1ccccc1CNc1ncnc2ccc(-c3ccoc3)cc12`, the AC50 is 15.8 µM (active).
The same measure, in the same setting: the result for `Cc1cnc(CNc2ncncc2-c2ccc(C(=O)N(C)C)cc2)cn1` reads 12.6 µM (active).
The same measure, in the same setting: the value for `CC(C)N=c1scc(-c2ccco2)n1/N=C/c1ccc(O)c(O)c1` was 12.6 µM (active).
With `Cc1cc(=O)oc2cc(O)c(CN(C)CC(=O)O)cc12`, the activity, negative = inhibition was -2.73% [at 11.4 µM] (inactive).
With `Cc1nc2cnc(Oc3cccc(Cl)c3)nc2n(CCc2ccccc2)c1=O`, the “activity, negative = inhibition” value was -22.7% (inactive).
For the compound `CC1(C)N=C(N)N=C(N)N1c1cccc(OCc2cccc([N+](=O)[O-])c2)c1`, the activity, negative = inhibition was -3.23% [at 11.4 µM] (inactive).
With `COc1cc(/C=N/Nc2snc(SC)c2C#N)cc(OC)c1OC`, the AC50 was 7.94 µM (active).
As for `COc1ccc(S(=O)(=O)N2CCCN(CC(=O)Nc3ccc(OC)c(Cl)c3)CC2)cc1`, the AC50 was 7.94 µM (active).
As to `O=S(=O)(c1ccccc1)N1CCC2(CCN(Cc3nccs3)CC2)CC1`, the “activity, negative = inhibition” value was -9.07% (inactive).
Same read-out and setting: the result for `CCCS(=O)(=O)N1CCCC(C(=O)NCc2cccnc2)C1` (stereo not drawn) reads -7.24% [at 2.29 µM] (inactive).
As to `CC(C)c1ccccc1-n1c(SCC(=O)N2CCN(c3ccccc3)CC2)nnc1-c1cccnc1`, the AC50 is 0.501 µM (active).
Still for that read-out and setting: the result for `O=C(COc1ccc2ccccc2c1)Nc1ccc(Cc2ccncc2)cc1` reads 0.708 µM (active).
As for `O=[N+]([O-])c1ccc(Cl)c(/C=N/N2CCN(Cc3ccccc3)CC2)c1`, the AC50 entry was “inactive”.
As for `COc1ccc(-c2nnn(CC(=O)NCCc3c[nH]c4ccccc34)n2)cc1OC`, the AC50 is 8.91 µM (active).
As to `CCOc1ccc(C(CC(=O)O)NC(=O)COc2ccccc2)cc1` (stereo not drawn), the “activity, negative = inhibition” value is -1.92% (inactive).
On to `O=C(NC(=S)Nc1cccc(Cl)c1N1CCCCC1)c1cccs1`, for which the activity, negative = inhibition is -1.51% [at 2.29 µM] (inactive).
For the compound `FC(F)(F)c1cc(CN2CC3(CCNCC3)C2)cc(C(F)(F)F)c1`, the “activity, negative = inhibition” value is -20.6% (inactive).
